# Reference: PubChem BioAssay (Tox21)
# “And” between values parts separate entries of the source, which are not always exact repeats. Equal entries are not always repeated. Records with an inconclusive call do not appear. Entries that show only a call come without a potency. Where a structure was tested more than once in an assay, its records may differ in their call. The source made the active and inactive calls. Unless noted, calls follow the shape of the dose curve; as a rule, active = well fitted curve in the direction sought with a large enough effect in the repeat runs; inconclusive = weak or mixed curves; inactive = no such curve, though single readings can be large; an effect the other way counts as inactive or inconclusive.
# Experiments:
# [1] = target: Acetylcholinesterase (Homo sapiens) (UniProt P22303); experiment: Acetylcholinesterase (AChE) small molecule antagonists: enzyme-based qHTS assay with human liver microsomes (AID 1347399; calls by dose curve; also: nearly all actives have a fitted effect of over 60% in size); details: Potency: qHTS inhibition; outcome: qHTS inhibition
# Procedure, shortened: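 Recombinant human AChE (50 mU/mL in the enzyme mix) and human liver microsomes (0.25 mg/mL final) were preincubated with compound and NADPH (0.25 mg/mL final) for 30 min at 37 C. Acetylthiocholine/DTNB was then added; thiocholine was read colorimetrically after 10 min at room temperature.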
# [2] = target: Cytochrome P450 2D6 (Homo sapiens) (UniProt P10635); experiment: Cytochrome P450 Family 2 Subfamily D Member 6 (CYP2D6) small molecule antagonists: luciferase reporter qHTS assay (AID 1671196); also: nearly all actives have a fitted effect of over 50% in size; as to activity change, negative = inhibition: series mostly up to about 120 µM
# Procedure, shortened: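 Luminogenic proluciferin substrate, CYP2D6 enzyme; 10 min RT preincubation with compound, NADPH regeneration system added, 1 h RT. Stop/detection reagent, 20 min RT, luminescence read (RLU). Signal proportional to CYP activity.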
# [3] = target: Cytochrome P450 2C19 (Homo sapiens) (UniProt P33261); experiment: Cytochrome P450 Family 2 Subfamily C Member 19 (CYP2C19) small molecule antagonists: luciferase reporter qHTS assay (AID 1671197); also: nearly all actives have a fitted effect of over 65% in size; as to activity change, negative = inhibition: series mostly up to about 120 µM
# Procedure, shortened: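 CYP2C19 P450-Glo, 1536-well qHTS. Cpd + enzyme/proluciferin substrate 10 min RT; + NADPH regen, 37C 1 h; stop with luciferin detection reagent, 20 min RT, luminescence (RLU). Pos ctrl ketoconazole.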
# [4] = target: Cytochrome P450 2C9 (Homo sapiens) (UniProt P11712); experiment: Cytochrome P450 Family 2 Subfamily C Member 9 (CYP2C9) small molecule antagonists: luciferase reporter qHTS assay (AID 1671198); also: nearly all actives have a fitted effect of over 50% in size; as to activity change, negative = inhibition: series mostly up to about 120 µM
# Procedure, shortened: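 CYP2C9 activity was measured with a P450-Glo proluciferin substrate. Enzyme–substrate mix was held with compound for 10 min at room temperature, then NADPH regeneration solution was added for 1 h at 37C. Luciferin product was read as luminescence.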
# [5] = target: Cytochrome P450 1A2 (Homo sapiens) (UniProt P05177); experiment: Cytochrome P450 Family 1 Subfamily A Member 2 (CYP1A2) small molecule antagonists: luciferase reporter qHTS assay (AID 1671199); also: nearly all actives have a fitted effect of over 50% in size; as to activity change, negative = inhibition: series mostly up to about 120 µM
# Procedure, shortened: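 Luminescence readout (relative luminescence units) after luciferin detection reagent, 20 min RT. Preceded by 1 h room-temperature CYP1A2 reaction with NADPH regeneration solution following 10 min compound preincubation with enzyme and proluciferin substrate. Furafylline positive control.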
# [6] = target: Voltage-gated inwardly rectifying potassium channel KCNH2 (Homo sapiens) (UniProt Q12809); experiment: Human Ether-a-go-go-Related Gene (hERG) channel small molecule antagonists: fluorescence cell-based qHTS assay (AID 1671200); also: nearly all actives have a fitted effect of over 50% in size;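 as to activity change, negative = inhibition: hERG-expressing U2OS cells given a thallium stimulus after FluxOR II dye loading; series mostly up to about 77 µM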
# Procedure, shortened: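 Quantitative HTS in hERG-U2OS cells: thallium entry through the channel reports activity, read as continuous 480/540 nm fluorescence over 2 min after stimulus addition.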
# [7] = target: Cytochrome P450 3A4 (Homo sapiens) (UniProt P08684); experiment: Cytochrome P450 Family 3 Subfamily A Member 4 (CYP3A4) small molecule antagonists: luciferase reporter qHTS assay (AID 1671201); also: nearly all actives have a fitted effect of over 50% in size; as to activity change, negative = inhibition: series mostly up to about 120 µM
# Procedure, shortened: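 Inhibition of CYP3A4 is measured as loss of light: the enzyme converts a proluciferin substrate to luciferin, detected luminescently. Reaction ran 1 h at room temperature with NADPH regeneration after a 10 min compound preincubation.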
# Potency is read from the fitted curve at half-maximal effect.
# Sequence of Acetylcholinesterase (Homo sapiens) (P22303 whole entry, looked up): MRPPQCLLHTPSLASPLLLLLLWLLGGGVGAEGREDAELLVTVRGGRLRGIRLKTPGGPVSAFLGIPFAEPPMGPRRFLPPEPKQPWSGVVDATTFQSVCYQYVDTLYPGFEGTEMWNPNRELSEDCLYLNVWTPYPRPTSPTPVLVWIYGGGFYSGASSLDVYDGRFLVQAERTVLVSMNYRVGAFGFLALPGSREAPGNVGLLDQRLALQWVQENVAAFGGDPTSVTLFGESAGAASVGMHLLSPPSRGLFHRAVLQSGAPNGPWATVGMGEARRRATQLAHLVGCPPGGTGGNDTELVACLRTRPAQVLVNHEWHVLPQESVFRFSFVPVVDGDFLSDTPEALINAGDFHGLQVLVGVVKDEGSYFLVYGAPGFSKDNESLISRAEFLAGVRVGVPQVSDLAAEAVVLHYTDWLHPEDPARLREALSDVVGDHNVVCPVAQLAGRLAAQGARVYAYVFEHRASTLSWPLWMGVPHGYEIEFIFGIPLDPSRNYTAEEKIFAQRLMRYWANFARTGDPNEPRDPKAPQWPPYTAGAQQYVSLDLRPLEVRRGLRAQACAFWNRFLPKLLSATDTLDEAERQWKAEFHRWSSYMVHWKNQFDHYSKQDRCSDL
# Sequence of Cytochrome P450 2D6 (Homo sapiens) (P10635 whole entry, looked up): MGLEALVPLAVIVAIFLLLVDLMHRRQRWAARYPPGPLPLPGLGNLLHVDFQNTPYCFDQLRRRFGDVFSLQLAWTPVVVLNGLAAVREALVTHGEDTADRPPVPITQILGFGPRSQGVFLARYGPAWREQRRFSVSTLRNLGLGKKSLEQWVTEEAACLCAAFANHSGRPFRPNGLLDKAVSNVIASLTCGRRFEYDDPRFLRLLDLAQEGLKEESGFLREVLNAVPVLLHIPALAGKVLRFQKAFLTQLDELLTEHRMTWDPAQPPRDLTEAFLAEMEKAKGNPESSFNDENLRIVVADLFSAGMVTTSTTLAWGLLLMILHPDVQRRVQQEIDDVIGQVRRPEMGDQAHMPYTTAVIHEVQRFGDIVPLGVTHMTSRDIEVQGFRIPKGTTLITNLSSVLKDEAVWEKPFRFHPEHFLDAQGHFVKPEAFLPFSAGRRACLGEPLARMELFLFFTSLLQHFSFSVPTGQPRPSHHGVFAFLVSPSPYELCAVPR
# Sequence of Voltage-gated inwardly rectifying potassium channel KCNH2 (Homo sapiens) (Q12809 whole entry, looked up): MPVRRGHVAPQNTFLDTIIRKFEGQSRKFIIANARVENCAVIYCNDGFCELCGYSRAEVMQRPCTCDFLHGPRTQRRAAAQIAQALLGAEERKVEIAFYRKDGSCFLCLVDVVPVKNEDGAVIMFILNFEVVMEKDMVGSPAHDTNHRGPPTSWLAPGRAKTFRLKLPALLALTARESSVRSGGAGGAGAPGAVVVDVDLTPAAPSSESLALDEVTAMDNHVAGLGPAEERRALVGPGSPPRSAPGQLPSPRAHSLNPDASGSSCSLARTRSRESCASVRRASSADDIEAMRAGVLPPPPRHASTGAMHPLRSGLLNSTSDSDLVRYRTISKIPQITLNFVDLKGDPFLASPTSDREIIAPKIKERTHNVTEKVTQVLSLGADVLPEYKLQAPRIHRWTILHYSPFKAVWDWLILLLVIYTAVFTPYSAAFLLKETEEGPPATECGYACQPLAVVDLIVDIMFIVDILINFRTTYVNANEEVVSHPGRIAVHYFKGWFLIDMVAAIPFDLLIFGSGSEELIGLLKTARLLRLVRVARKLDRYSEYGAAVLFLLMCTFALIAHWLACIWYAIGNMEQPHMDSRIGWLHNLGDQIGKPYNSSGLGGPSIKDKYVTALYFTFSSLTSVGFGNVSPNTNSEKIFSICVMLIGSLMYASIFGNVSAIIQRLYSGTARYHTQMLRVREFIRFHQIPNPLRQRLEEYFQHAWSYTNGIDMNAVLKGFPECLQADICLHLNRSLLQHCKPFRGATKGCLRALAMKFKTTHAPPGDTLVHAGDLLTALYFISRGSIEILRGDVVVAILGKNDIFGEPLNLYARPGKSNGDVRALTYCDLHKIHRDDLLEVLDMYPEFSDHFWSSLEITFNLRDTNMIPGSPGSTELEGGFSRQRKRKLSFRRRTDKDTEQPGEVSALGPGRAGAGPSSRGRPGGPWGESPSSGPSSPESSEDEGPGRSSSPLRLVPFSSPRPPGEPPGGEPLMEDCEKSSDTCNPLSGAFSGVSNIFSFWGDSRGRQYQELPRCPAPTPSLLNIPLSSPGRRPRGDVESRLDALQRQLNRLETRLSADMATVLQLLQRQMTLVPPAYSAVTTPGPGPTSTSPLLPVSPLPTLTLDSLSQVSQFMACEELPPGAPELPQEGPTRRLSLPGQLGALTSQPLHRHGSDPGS
# Sequence of Cytochrome P450 1A2 (Homo sapiens) (P05177 whole entry, looked up): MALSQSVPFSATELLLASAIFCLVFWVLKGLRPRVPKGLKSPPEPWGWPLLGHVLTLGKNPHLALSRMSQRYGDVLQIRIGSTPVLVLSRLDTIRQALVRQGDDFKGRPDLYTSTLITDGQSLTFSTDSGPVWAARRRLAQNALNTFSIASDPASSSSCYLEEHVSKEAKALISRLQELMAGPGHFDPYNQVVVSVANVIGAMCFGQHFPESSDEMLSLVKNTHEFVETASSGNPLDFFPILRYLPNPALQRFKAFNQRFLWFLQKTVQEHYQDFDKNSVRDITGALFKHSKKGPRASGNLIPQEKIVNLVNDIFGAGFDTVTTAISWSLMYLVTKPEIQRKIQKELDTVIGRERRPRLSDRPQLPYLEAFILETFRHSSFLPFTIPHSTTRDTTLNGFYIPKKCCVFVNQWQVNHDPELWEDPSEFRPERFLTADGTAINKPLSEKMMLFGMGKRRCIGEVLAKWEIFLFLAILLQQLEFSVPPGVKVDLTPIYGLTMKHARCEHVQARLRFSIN
# Sequence of Cytochrome P450 2C19 (Homo sapiens) (P33261 whole entry, looked up): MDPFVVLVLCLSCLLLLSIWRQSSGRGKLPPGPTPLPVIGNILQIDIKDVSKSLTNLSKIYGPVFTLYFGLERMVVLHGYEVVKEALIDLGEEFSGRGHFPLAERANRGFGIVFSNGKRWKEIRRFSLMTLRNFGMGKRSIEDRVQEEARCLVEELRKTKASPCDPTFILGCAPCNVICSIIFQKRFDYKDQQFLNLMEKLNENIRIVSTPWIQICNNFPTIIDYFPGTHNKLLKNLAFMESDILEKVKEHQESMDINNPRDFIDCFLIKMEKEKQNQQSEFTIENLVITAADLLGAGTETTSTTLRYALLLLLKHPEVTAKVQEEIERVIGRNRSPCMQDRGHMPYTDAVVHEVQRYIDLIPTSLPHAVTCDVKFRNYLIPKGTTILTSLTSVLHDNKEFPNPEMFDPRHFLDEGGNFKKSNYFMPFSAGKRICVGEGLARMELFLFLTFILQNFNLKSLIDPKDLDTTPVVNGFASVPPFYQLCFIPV
# Sequence of Cytochrome P450 2C9 (Homo sapiens) (P11712 whole entry, looked up): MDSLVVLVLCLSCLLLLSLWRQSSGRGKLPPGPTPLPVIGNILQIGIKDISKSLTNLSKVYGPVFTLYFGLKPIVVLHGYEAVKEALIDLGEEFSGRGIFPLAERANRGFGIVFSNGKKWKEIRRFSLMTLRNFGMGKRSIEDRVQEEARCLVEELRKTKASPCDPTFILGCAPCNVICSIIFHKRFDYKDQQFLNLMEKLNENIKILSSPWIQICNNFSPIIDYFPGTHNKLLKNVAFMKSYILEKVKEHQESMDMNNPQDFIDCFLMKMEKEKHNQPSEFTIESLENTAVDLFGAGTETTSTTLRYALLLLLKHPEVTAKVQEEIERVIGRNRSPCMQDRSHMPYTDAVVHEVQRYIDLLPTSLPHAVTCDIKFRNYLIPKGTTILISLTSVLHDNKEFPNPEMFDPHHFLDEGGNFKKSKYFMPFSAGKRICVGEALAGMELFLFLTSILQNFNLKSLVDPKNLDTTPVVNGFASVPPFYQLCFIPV
# Sequence of Cytochrome P450 3A4 (Homo sapiens) (P08684 whole entry, looked up): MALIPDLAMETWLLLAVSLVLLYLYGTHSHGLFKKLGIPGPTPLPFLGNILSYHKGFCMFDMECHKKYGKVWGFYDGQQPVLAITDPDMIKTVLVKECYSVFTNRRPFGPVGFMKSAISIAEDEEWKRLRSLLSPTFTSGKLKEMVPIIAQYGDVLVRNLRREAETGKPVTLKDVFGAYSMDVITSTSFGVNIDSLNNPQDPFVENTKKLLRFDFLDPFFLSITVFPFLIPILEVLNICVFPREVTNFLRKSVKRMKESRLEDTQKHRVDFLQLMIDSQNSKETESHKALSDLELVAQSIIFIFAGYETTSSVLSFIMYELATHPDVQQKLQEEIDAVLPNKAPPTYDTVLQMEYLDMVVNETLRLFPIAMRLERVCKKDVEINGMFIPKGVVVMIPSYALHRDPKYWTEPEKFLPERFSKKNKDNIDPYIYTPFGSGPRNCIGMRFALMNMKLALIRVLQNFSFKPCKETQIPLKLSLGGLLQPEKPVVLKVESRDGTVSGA
Compound,Potency [1],Potency [2],Potency [3],Potency [4],Potency [5],Potency [6],Potency [7],"activity change, negative = inhibition [1]","activity change, negative = inhibition [2]","activity change, negative = inhibition [3]","activity change, negative = inhibition [4]","activity change, negative = inhibition [6]"
NNCCO,inactive,inactive,inactive,inactive,inactive,inactive,inactive,–,–,–,–,–
C[C@H]1[C@@H]2Cc3ccc(O)cc3[C@@]1(C)CCN2C,191 µM (active),33.9 µM (active),53.8 µM (active),inactive,inactive,inactive,–,–,–,–,–,–
Clc1ccccc1,inactive,inactive,inactive,inactive,inactive,inactive,–,–,–,–,–,–
CCCC[N+]1(C)[C@@H]2CC(OC(=O)[C@H](CO)c3ccccc3)C[C@H]1[C@@H]1O[C@@H]12 (stereo not given in full),inactive,1.55 µM (active),inactive,inactive,inactive,inactive,inactive,–,–,–,–,–
CN(C)c1ccc(N=O)cc1,inactive,17.9 µM (active) and 25.2 µM (active),5.66 µM (active) and 8.94 µM (active),35.7 µM (active) and 39.9 µM (active),35.7 µM (active) and 39.9 µM (active),inactive,–,–,–,–,–,–
COc1cc(C[C@@H](C)N)c(OC)cc1Br,inactive,11.6 µM (active),inactive,inactive,36.5 µM (active),inactive,–,–,–,–,–,–
CC(Cc1ccccc1)NCc1ccccc1Cl (stereo not given),inactive,0.174 µM (active),1.38 µM (active),inactive,15.5 µM (active),inactive,–,–,–,–,–,–
CCCCC(CC)CO[N+](=O)[O-] (stereo not given),inactive,inactive,inactive,inactive,inactive,inactive,inactive,–,–,–,–,–
C=CCN1C[C@H](C)N([C@H](c2ccc(C(=O)N(CC)CC)cc2)c2cccc(OC)c2)C[C@H]1C,inactive,3.09 µM (active),inactive,inactive,inactive,3.01 µM (active),–,–,–,–,–,–
COc1cc(CC(C)N)c(OC)cc1Br (stereo not given),inactive,26 µM (active),inactive,inactive,5.2 µM (active),inactive,–,–,–,–,–,–
CCOP(=O)(O)C(N)=O,inactive,inactive,inactive,inactive,inactive,inactive,inactive,–,–,–,–,–
Cc1cccc(C)c1NC1=NCCCS1,inactive,11 µM (active),inactive,inactive,inactive,inactive,–,–,–,–,–,–
CCC1(C2=NCCN2)Cc2ccccc2O1 (stereo not given),inactive,15.5 µM (active),inactive,inactive,inactive,inactive,inactive,–,–,–,–,–
CCOC(C(=O)OCCN(C)C)(c1ccccc1)c1ccccc1,inactive,2.75 µM (active),8.71 µM (active),11 µM (active),inactive,inactive,–,–,–,–,–,–
O=S(=O)(c1ccccc1)c1ccccc1,inactive,inactive,63.3 µM (active),inactive,inactive,inactive,–,–,–,–,–,–
OCCCl,inactive,inactive,inactive,inactive,inactive,inactive,inactive,–,–,–,–,–
CCC(C)(C)c1ccc(O)c(C(C)(C)CC)c1,inactive,35.2 µM (active) and 31.7 µM (active),4.97 µM (active) and 1.78 µM (active),4.43 µM (active) and 5.64 µM (active),19.8 µM (active) and 31.7 µM (active),inactive,–,–,–,–,–,–
O=[N+]([O-])O[C@H]1CO[C@H]2[C@@H]1OC[C@H]2O[N+](=O)[O-],inactive,inactive,inactive,inactive,inactive,inactive,–,–,–,–,–,–
OC[P+](CO)(CO)CO,inactive,inactive,inactive,inactive,inactive,inactive,–,–,–,–,–,–
c1ccc2sc(SNC3CCCCC3)nc2c1,inactive,19.8 µM (active) and 35.6 µM (active),31.4 µM (active) and 22.4 µM (active),31.4 µM (active) and 17.8 µM (active),55.8 µM (active) and 35.6 µM (active),inactive,inactive,–,–,–,–,–
CCCCCBr,inactive,inactive,inactive,inactive,inactive,inactive,inactive,–,–,–,–,–
CCCN(CCC)c1c([N+](=O)[O-])cc(C(C)C)cc1[N+](=O)[O-],inactive,inactive,8.75 µM (active) and 5.03 µM (active),27.7 µM (active) and 31.7 µM (active),27.7 µM (active) and 35.6 µM (active),inactive,–,–,–,–,–,–
CCOC(=O)c1cn2nc(OP(=S)(OCC)OCC)cc2nc1C,2 µM (active),25.2 µM (active),2.52 µM (active),5.03 µM (active),8.94 µM (active),–,–,–,–,–,–,–
C#C[C@]1(O)CC[C@H]2[C@@H]3CCC4=CC(=O)CCC4=C3C=C[C@@]21CC,inactive,5.49 µM (active),2.45 µM (active),0.776 µM (active),inactive,inactive,–,–,–,–,–,–
OCC1CO1 (stereo not given),inactive,inactive,inactive,inactive,inactive,inactive,inactive,–,–,–,–,–
COC1CC(=C(c2cccs2)c2cccs2)C[N+](C)(C)C1 (stereo not given),inactive,0.309 µM (active),inactive,inactive,inactive,–,–,–,–,–,–,–

Compound,Potency [1],Potency [2],Potency [3],Potency [4],Potency [5],Potency [6],Potency [7],"activity change, negative = inhibition [1]","activity change, negative = inhibition [2]","activity change, negative = inhibition [3]","activity change, negative = inhibition [4]","activity change, negative = inhibition [6]"
O=C(O)COc1cc(Cl)c(Cl)cc1Cl,inactive,inactive,inactive,63.4 µM (active) and 39.9 µM (active),inactive,inactive,inactive,–,–,–,–,–
C1CS1,inactive,inactive,inactive,inactive,64.9 µM (active),inactive,inactive,–,–,–,–,–
O=C1c2ccccc2C(=O)N1SC(Cl)(Cl)Cl,inactive,inactive,78.5 µM (active) and 20 µM (active),24.8 µM (active) and 11.2 µM (active),24.8 µM (active) and 22.4 µM (active),24.2 µM (active) and 38.9 µM (active),inactive,–,–,–,–,–
CC(CC(C(N)=O)(c1ccccc1)c1ccccc1)N(C)C (stereo not given),inactive,6.17 µM (active),inactive,inactive,inactive,inactive,inactive,–,–,–,–,–
O=C(Cc1ccccc1)OCCc1ccccc1,inactive,inactive,2.52 µM (active),20 µM (active),10 µM (active),inactive,inactive,–,–,–,–,–
CC(C)(C)CC(C)(C)c1ccc(O)cc1,inactive,39.9 µM (active) and inactive,inactive,22.4 µM (active) and 15.5 µM (active),37.3 µM (active),40 µM (active),inactive,–,–,–,–,–
CCOP(=S)(OCC)Oc1ccc(S(C)=O)cc1 (stereo not given),inactive,inactive,0.113 µM (active),0.252 µM (active),3.99 µM (active),inactive,–,–,–,–,–,–
C[C@H](N)[C@H](O)c1ccc(O)c(O)c1,inactive,inactive,inactive,inactive,inactive,inactive,inactive,–,–,–,–,–
Nc1c(Br)cc(Br)c2c1C(=O)c1ccccc1C2=O,–,–,–,–,0.168 µM (active),–,–,0.243% [at 23.6 µM] (inactive),0.314% [at 23.6 µM] (inactive),-3.63% [at 23.6 µM] (inactive),-2.78% [at 23.6 µM] (inactive),-6.02% [at 15.8 µM] (inactive)
O=C=NC1CCCCC1,inactive,inactive,inactive,inactive,inactive,inactive,–,–,–,–,–,–
Cc1ccc2c(C)cccc2c1,inactive,inactive,inactive,inactive,inactive,inactive,–,–,–,–,–,–
C[N+](C)(C)CCOC(=O)C(O)(c1ccccc1)c1ccccc1,inactive,15.5 µM (active),inactive,inactive,inactive,inactive,–,–,–,–,–,–
Cc1ccccc1,inactive,inactive,inactive,inactive,inactive,inactive,inactive,–,–,–,–,–
C=C(C)C(=O)OCCCCOC(=O)C(=C)C,inactive,inactive,7.96 µM (active),39.9 µM (active),25.2 µM (active),inactive,inactive,–,–,–,–,–
CCCC(C)(COC(N)=O)COC(=O)NC(C)C (stereo not given),inactive,inactive,20 µM (active) and 8.71 µM (active),inactive,inactive,inactive,inactive,–,–,–,–,–
CCCSP(=S)(OCC)Oc1ccc(SC)cc1 (stereo not given),inactive,25.2 µM (active),0.399 µM (active),2.52 µM (active),2 µM (active),inactive,3.17 µM (active),–,–,–,–,–
CC(C)(C)N(NC(=O)c1ccc(Cl)cc1)C(=O)c1ccccc1,inactive,inactive,4.45 µM (active),11.2 µM (active),39.7 µM (active),inactive,7.92 µM (active),–,–,–,–,–
CNC(=O)Oc1cccc(N=CN(C)C)c1,63.3 µM (active),79.6 µM (active),79.6 µM (active),79.6 µM (active),–,inactive,inactive,–,–,–,–,–
C=CC(=O)OCC,inactive,inactive,inactive,inactive,inactive,inactive,inactive,–,–,–,–,–
CCCCCCCCn1sccc1=O,inactive,11.3 µM (active),10.1 µM (active) and 23.5 µM (active),10.1 µM (active) and 9.37 µM (active),28.3 µM (active) and 23.5 µM (active),21.9 µM (active),28.3 µM (active) and 37.3 µM (active),–,–,–,–,–
C1CCNCC1,inactive,inactive,inactive,inactive,36.8 µM (active),inactive,inactive,–,–,–,–,–
CC(C)(C)c1ccc(CCOc2ncnc3ccccc23)cc1,inactive,71 µM (active),inactive,inactive,inactive,inactive,inactive,–,–,–,–,–
CC(C)(c1ccccc1)c1cc(-n2nc3ccccc3n2)c(O)c(C(C)(C)c2ccccc2)c1,inactive,inactive,inactive,inactive,–,inactive,inactive,–,–,–,–,–
CCCC[N+](CCCC)(CCCC)CCCC,inactive,0.0089 µM (active),inactive,inactive,inactive,–,inactive,–,–,–,–,–
C=CCc1ccc(OC(=O)Cc2ccccc2)c(OC)c1,inactive,35.6 µM (active),22.4 µM (active),12.6 µM (active),35.6 µM (active),inactive,11.2 µM (active),–,–,–,–,–
